Four compounds from PubChem BioAssay (EPA / NIEHS) can be followed below.

Values joined by “and” are separate entries in the source; they are usually repeats but may differ in a detail not shown here. Identical values can stand only once. Results filed as inconclusive are left out. More than one record can exist for a structure, and the calls need not agree. Active and inactive are the calls of the source. The calls were made as follows: active = hit-call score of the fitted dose curve at least 0.9, where 1 is the maximum; inconclusive = response in the unintended direction; inactive = score below 0.9.

Test [1] concerns the target GAL4 Transcription Factor (Internal Marker), GAL4 (gene 855828) (UniProt P04386). The test is described as follows: ATG_GAL4_XSP1: Attagene TRANS-FACTORIAL Multi-Species (XSP1) HepG2 Assay for GAL4 Transcription Factor (Internal Marker) (AID 2283789). The procedure, abridged: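 This background-control endpoint measures GAL4-driven reporter mRNA via RT-PCR and capillary electrophoresis of labelled fragments. Transiently transfected HepG2 cells were treated 24 h, with 3 nM 6-alpha-fluorotestosterone included, and gain-of-signal was fitted against DMSO.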

Test [2] in a line: ATG_M_19_XSP1: Attagene TRANS-FACTORIAL Multi-Species (XSP1) HepG2 Assay for M19 Transcription Factor (Internal Marker) (AID 2283798). In outline:
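Readout is reporter mRNA induction quantified via RT-PCR, 6-FAM labeling, HpaI digestion and capillary electrophoresis, fitted in the positive direction versus DMSO baseline. Transfected HepG2 cells exposed 24 h, medium including 3 nM 6-alpha-fluorotestosterone.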

The nature of test [3]: ATG_M_32_XSP1: Attagene TRANS-FACTORIAL Multi-Species (XSP1) HepG2 Assay for M32 Transcription Factor (Internal Marker) (AID 2283799). The procedure, abridged:
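Reporter transcripts from the M32 internal-control unit measured by RT-PCR, FAM labelling, HpaI digestion and capillary electrophoresis after 24 h compound exposure of transfected HepG2, 3 nM 6-alpha-fluorotestosterone included; DMSO baseline, positive-direction fit.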

Test [4] deals with Peroxisome proliferator-activated receptor gamma (Homo sapiens) (UniProt P37231). The test is described as follows: ATG_hPPARg_XSP1: Attagene TRANS-FACTORIAL Multi-Species (XSP1) HepG2 Assay for human Peroxisome Proliferator-activated Receptor gamma (PPARg) (AID 2283800). The procedure, abridged:
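Reporter mRNA induction, measured by RT-PCR with capillary electrophoresis 24 h after dosing, scored as gain over DMSO. Transfected HepG2 cells express exogenous NR-Gal4 chimeras driving GAL4-UAS reporters; medium includes 3 nM 6-alpha-fluorotestosterone.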

Test [5] concerns zebrafish Peroxisome Proliferator-activated Receptor gamma (PPARg), gene 557037. As to the kind of experiment: ATG_zfPPARg_XSP1: Attagene TRANS-FACTORIAL Multi-Species (XSP1) HepG2 Assay for zebrafish Peroxisome Proliferator-activated Receptor gamma (PPARg) (AID 2283801). The procedure, abridged:
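Trans-activation readout of chimeric zebrafish PPARg–GAL4 in transiently transfected human HepG2 cells, 24 h chemical exposure (medium includes 3 nM 6-alpha-fluorotestosterone). Reporter transcripts measured by RT-PCR and capillary electrophoresis, fitted as gain over DMSO.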

Test [6] deals with mouse Peroxisome Proliferator-activated Receptor gamma (PPARg), Pparg (gene 19016) (UniProt P37238). The test is described as follows: ATG_mPPARg_XSP1: Attagene TRANS-FACTORIAL Multi-Species (XSP1) HepG2 Assay for mouse Peroxisome Proliferator-activated Receptor gamma (PPARg) (AID 2283802). The procedure, abridged:
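Readout is reporter mRNA induction, measured by RT-PCR with 6-FAM labelling, HpaI digestion and capillary electrophoresis, 24 h post-dose relative to DMSO. Transient multi-reporter transfection of human HepG2 with mouse PPARg–GAL4 fusion; 3 nM 6-alpha-fluorotestosterone included.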

In test [7] the target is Nuclear receptor subfamily 1 group I member 2 (Mus musculus) (UniProt O54915). The test is described as follows: ATG_mPXR_XSP1: Attagene TRANS-FACTORIAL Multi-Species (XSP1) HepG2 Assay for mouse Pregnane X Receptor (PXR) (AID 2283803). In outline:
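Transiently transfected HepG2 cells expressing a receptor-Gal4 chimera drive a GAL4-UAS reporter; 3 nM 6-alpha-fluorotestosterone included. Reporter mRNA read 24 h post-dose by RT-PCR and capillary electrophoresis; gain of signal relative to DMSO.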

The target in test [8] is frog Thyroid hormone Receptor alpha (TRa), thra-a (gene 397942) (UniProt P15204). As to the kind of experiment: ATG_frTRa_XSP1: Attagene TRANS-FACTORIAL Multi-Species (XSP1) HepG2 Assay for frog Thyroid hormone Receptor alpha (TRa) (AID 2283804). The procedure, abridged: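 Reporter transcript induction, measured by RT-PCR with 6-FAM labelling and capillary electrophoresis, 24 hr after dosing transiently transfected HepG2 cells expressing a frog TRa-GAL4 fusion; medium contained 3 nM 6-alpha-fluorotestosterone; increase over DMSO scored.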

The test system of test [9] is turtle Thyroid Hormone Receptor, alpha (TRa), gene 101949057. The test is described as follows: ATG_trTRa_XSP1: Attagene TRANS-FACTORIAL Multi-Species (XSP1) HepG2 Assay for turtle Thyroid Hormone Receptor, alpha (TRa) (AID 2283806). In outline: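 After 24 h chemical exposure, reporter transcripts were measured by RT-PCR with fluorescent primer extension, HpaI digestion and capillary electrophoresis. Cells were transiently transfected HepG2 expressing exogenous NR-Gal4 chimeras; medium contained 3 nM 6-alpha-fluorotestosterone; fitted upward relative to DMSO.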

Test [10] has as its target zebrafish Thyroid Hormone Receptor beta (TRb), thrb (gene 30607) (UniProt Q9PVE4). The test is described as follows: ATG_zfTRb_XSP1: Attagene TRANS-FACTORIAL Multi-Species (XSP1) HepG2 Assay for zebrafish Thyroid Hormone Receptor beta (TRb) (AID 2283809). The procedure, abridged:
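HepG2 cells transiently transfected with multiplexed GAL4-UAS reporter units expressing chimeric zebrafish TRb–Gal4. Dosed 24 h with 3 nM 6-alpha-fluorotestosterone present; reporter mRNA measured by RT-PCR, HpaI digestion and capillary electrophoresis; gain of signal versus DMSO.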

Test [11] can be described thus: ATG_XTT_Cytotoxicity_XSP1: Cytotoxicity Assessment in the Attagene TRANS-FACTORIAL Multi-Species (XSP1) HepG2 Assay (AID 2283810). In outline: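 XTT viability readout taken at 24 hours post-dosing in HepG2 liver cells co-treated with 3 nM 6-alpha-fluorotestosterone. Signal loss relative to DMSO controls reflects cytotoxicity.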
The nature of test [12]: ATG_M_06_XSP2: Attagene TRANS-FACTORIAL Multi-Species (XSP2) HepG2 Assay for M06 Transcription Factor (Internal Marker) (AID 2283811).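 Also: hits are increases in signal above the DMSO baseline.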 The procedure, abridged: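 Cells of the human liver line HepG2 carried transfected reporter transcription units and were treated for 24 h. Induced reporter transcripts were detected by fluorescence after RT-PCR and capillary electrophoresis, with activity fitted in the gain direction against DMSO.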

Test [13] has as its system turtle Estrogen Receptor (ERa), gene 101933533. The test is described as follows: ATG_trERa_XSP2: Attagene TRANS-FACTORIAL Multi-Species (XSP2) HepG2 Assay for turtle Estrogen Receptor (ERa) (AID 2283812).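 Also: actives raise reporter signal above DMSO so AC50 reflects agonist activity.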 The procedure, abridged:
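Readout is reporter mRNA quantified by RT-PCR with capillary electrophoresis after 24 h compound exposure, increase relative to DMSO. Uses transiently transfected human HepG2 liver cells carrying a chimeric turtle ERa-Gal4 receptor driving GAL4-UAS reporters.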

Test [14] deals with Estrogen receptor beta (Homo sapiens) (UniProt Q92731). The test is described as follows: ATG_hERb_XSP2: Attagene TRANS-FACTORIAL Multi-Species (XSP2) HepG2 Assay for human Estrogen Receptor (ERb) (AID 2283813).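 Also: actives raise reporter mRNA above DMSO so AC50 reflects agonist induction.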 The procedure, abridged: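 Transient TRANS reporter system in HepG2: after 24 h of chemical, RNA is reverse-transcribed, reporter cDNA amplified, FAM-labelled and sized by capillary electrophoresis. Induction of the human ERb-Gal4 reporter is measured relative to DMSO.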

The target of test [15] is zebrafish Estrogen Receptor (ER1), esr1 (gene 259252) (UniProt P57717). The test is described as follows: ATG_zfER1_XSP2: Attagene TRANS-FACTORIAL Multi-Species (XSP2) HepG2 Assay for zebrafish Estrogen Receptor (ER1) (AID 2283816). In outline:
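After 24 h compound exposure, RNA from transfected HepG2 cells was reverse-transcribed and reporter transcripts resolved by capillary electrophoresis. The TRANS format reads exogenous zebrafish ER1-Gal4 chimera activity on GAL4-UAS elements; gain of signal against DMSO.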

Test [16] concerns the target chicken Estrogen Receptor (ERa), ESR1 (gene 396099) (UniProt P06212). As to the kind of experiment: ATG_chERa_XSP2: Attagene TRANS-FACTORIAL Multi-Species (XSP2) HepG2 Assay for chicken Estrogen Receptor (ERa) (AID 2283817).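 Also: actives raise reporter signal above DMSO so AC50 reflects ER activation.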 In outline:
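Exogenous chicken ERa-Gal4 chimera activity was assessed in transfected human liver HepG2 cells after 24 h of treatment. Induced reporter mRNA was quantified fluorescently by capillary electrophoresis, with DMSO as baseline.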

Test [17] concerns zebrafish Estrogen Receptor (ER2a), gene 317734. The test is described as follows: ATG_zfER2a_XSP2: Attagene TRANS-FACTORIAL Multi-Species (XSP2) HepG2 Assay for zebrafish Estrogen Receptor (ER2a) (AID 2283818).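 Also: hits raise reporter mRNA so AC50 reflects activation of zebrafish ER2a.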 The procedure, abridged:
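Multiplexed trans-reporter readout: RT-PCR then capillary electrophoresis of reporter transcripts after 24 h compound treatment. Human HepG2 carries transfected zebrafish ER2a-Gal4 chimera; 3 nM 6-alpha-fluorotestosterone plus 1.5 nM norgestrel present. Induction scored against DMSO.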

Test [18] relates to chicken Androgen Receptor (AR), gene 422165. As to the kind of experiment: ATG_chAR_XSP2: Attagene TRANS-FACTORIAL Multi-Species (XSP2) HepG2 Assay for chicken Androgen Receptor (AR) (AID 2283819).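 Also: hits raise reporter mRNA above DMSO so potency is for activation.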 The procedure, abridged:
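Readout is reporter mRNA induction via RT-PCR/capillary electrophoresis after 24 h chemical exposure, positive direction relative to DMSO. Transiently transfected HepG2 express chimeric chicken AR–GAL4; AR stimulated by 3 nM 6-alpha-fluorotestosterone and 1.5 nM norgestrel.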

Test [19] concerns frog Estrogen Receptor (ER), gene 398734. The test is described as follows: ATG_frER1_XSP2: Attagene TRANS-FACTORIAL Multi-Species (XSP2) HepG2 Assay for frog Estrogen Receptor (ER) (AID 2283821).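 Also: hits raise reporter mRNA above DMSO baseline so potency means agonist or activator.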 The procedure, abridged:
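Gain-of-signal mRNA reporter assay, HepG2 human liver cells, 24 h dosing; transcripts read by fluorescent RT-PCR fragment analysis, DMSO as negative control.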

Test [20] has as its target GAL4 Transcription Factor (Internal Marker), GAL4 (gene 855828) (UniProt P04386). The test is described as follows: ATG_GAL4_XSP2: Attagene TRANS-FACTORIAL Multi-Species (XSP2) HepG2 Assay for GAL4 Transcription Factor (Internal Marker) (AID 2283814).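 Also: GAL4 reporter mRNA background control in MRTU transfected cells not a receptor target.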 The procedure, abridged: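 Background-control readout: gain-of-signal fitted against DMSO. After 24 h exposure of transfected HepG2 (MRTU, GAL4-UAS reporters; 3 nM 6-alpha-fluorotestosterone, 1.5 nM norgestrel present), transcripts quantified by RT-PCR and capillary electrophoresis fluorescence.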

Sequence of GAL4 Transcription Factor (Internal Marker), GAL4 (gene 855828) (P04386 whole entry, looked up, the tested form may be a part): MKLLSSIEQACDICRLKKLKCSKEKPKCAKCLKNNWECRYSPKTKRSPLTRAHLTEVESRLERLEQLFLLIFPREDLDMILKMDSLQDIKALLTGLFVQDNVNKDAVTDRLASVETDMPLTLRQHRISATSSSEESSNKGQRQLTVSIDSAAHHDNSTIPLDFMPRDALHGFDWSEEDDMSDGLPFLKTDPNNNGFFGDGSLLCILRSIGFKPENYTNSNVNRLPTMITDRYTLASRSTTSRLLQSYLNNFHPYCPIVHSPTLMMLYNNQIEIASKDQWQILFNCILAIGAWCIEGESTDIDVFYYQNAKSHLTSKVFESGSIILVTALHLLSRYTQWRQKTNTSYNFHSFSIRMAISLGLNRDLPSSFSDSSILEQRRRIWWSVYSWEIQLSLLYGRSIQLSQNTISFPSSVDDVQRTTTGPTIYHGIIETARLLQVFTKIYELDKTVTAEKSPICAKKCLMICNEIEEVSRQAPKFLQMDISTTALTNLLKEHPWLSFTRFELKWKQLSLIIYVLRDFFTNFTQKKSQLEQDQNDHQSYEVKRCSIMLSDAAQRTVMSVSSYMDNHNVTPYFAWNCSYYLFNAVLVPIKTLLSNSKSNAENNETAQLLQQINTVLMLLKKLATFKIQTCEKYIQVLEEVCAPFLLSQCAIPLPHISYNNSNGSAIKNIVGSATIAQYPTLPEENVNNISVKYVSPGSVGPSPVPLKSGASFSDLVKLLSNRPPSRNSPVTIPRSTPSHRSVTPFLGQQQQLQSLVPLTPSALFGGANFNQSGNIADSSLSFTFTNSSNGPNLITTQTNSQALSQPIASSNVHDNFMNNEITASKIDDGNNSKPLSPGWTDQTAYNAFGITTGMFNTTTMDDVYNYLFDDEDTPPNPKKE
Sequence of zebrafish Estrogen Receptor (ER1), esr1 (gene 259252) (P57717 whole entry, looked up, the tested form may be a part): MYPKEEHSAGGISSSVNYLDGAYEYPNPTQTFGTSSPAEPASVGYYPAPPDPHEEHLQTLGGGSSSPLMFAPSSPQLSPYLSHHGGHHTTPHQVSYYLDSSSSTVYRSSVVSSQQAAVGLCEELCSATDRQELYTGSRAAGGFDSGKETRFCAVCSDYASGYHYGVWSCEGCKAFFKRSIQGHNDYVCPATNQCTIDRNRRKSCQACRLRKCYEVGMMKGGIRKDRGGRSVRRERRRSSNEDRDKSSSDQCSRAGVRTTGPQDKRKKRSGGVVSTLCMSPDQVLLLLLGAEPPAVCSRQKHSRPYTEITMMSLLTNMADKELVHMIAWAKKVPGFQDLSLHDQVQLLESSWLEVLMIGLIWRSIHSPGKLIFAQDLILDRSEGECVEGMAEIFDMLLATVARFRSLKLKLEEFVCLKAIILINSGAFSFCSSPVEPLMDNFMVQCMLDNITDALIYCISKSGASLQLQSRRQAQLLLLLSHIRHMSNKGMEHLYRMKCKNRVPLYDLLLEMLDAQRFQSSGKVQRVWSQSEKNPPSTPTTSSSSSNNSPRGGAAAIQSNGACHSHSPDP
Sequence of chicken Estrogen Receptor (ERa), ESR1 (gene 396099) (P06212 whole entry, looked up, the tested form may be a part): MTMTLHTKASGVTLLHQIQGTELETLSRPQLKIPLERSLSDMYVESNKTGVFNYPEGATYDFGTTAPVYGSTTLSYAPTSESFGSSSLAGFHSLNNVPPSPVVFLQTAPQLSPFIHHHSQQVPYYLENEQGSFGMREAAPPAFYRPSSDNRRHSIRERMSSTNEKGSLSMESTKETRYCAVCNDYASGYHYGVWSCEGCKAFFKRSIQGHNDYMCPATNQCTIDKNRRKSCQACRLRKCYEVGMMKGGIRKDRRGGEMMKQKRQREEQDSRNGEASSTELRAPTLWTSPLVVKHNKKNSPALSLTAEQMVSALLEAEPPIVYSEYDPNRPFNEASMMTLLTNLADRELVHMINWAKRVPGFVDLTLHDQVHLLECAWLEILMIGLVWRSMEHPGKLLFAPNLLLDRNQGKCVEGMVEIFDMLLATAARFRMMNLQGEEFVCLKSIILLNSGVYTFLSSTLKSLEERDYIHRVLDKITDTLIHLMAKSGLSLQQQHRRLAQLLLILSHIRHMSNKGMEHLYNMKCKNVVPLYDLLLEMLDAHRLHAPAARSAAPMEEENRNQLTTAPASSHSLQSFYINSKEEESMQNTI
Sequence of frog Thyroid hormone Receptor alpha (TRa), thra-a (gene 397942) (P15204 whole entry, looked up, the tested form may be a part): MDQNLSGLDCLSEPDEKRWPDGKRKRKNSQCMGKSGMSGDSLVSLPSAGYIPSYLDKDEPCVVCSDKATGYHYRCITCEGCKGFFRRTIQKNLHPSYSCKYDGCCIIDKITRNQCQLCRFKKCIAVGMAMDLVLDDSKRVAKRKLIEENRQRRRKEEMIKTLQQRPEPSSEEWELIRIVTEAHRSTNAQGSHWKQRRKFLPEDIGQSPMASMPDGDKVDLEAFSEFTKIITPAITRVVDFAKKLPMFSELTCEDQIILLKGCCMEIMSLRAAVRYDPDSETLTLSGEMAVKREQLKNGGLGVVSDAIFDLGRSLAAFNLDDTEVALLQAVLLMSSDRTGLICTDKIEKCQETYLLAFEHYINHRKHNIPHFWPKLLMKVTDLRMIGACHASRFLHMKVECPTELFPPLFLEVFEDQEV
Sequence of Peroxisome proliferator-activated receptor gamma (Homo sapiens) (P37231 whole entry, looked up, the tested form may be a part): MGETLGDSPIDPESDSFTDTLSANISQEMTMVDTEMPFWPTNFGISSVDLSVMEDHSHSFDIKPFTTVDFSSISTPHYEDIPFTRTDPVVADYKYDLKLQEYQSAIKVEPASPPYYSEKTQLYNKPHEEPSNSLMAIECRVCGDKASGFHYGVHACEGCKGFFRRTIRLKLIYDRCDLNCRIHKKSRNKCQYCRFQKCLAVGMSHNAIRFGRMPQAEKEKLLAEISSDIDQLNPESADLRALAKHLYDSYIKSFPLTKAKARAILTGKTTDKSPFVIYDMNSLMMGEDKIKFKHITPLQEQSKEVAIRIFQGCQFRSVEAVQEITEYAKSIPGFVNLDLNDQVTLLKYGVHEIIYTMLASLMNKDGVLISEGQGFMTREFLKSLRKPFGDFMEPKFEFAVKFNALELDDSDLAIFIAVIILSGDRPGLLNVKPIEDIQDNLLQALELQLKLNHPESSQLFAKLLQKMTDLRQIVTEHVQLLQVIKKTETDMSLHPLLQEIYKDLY
Sequence of zebrafish Thyroid Hormone Receptor beta (TRb), thrb (gene 30607) (Q9PVE4 whole entry, looked up, the tested form may be a part): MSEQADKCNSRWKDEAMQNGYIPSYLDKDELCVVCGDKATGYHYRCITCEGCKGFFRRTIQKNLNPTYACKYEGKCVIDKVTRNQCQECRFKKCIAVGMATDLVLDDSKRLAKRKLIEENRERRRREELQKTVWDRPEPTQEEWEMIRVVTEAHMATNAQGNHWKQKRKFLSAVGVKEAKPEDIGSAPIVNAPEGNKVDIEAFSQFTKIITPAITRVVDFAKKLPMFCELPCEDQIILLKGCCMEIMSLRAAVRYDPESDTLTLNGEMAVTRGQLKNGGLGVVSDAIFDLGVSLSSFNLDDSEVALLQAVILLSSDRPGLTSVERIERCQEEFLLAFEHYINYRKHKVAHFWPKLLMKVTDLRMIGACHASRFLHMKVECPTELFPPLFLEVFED
Sequence of mouse Peroxisome Proliferator-activated Receptor gamma (PPARg), Pparg (gene 19016) (P37238 whole entry, looked up, the tested form may be a part): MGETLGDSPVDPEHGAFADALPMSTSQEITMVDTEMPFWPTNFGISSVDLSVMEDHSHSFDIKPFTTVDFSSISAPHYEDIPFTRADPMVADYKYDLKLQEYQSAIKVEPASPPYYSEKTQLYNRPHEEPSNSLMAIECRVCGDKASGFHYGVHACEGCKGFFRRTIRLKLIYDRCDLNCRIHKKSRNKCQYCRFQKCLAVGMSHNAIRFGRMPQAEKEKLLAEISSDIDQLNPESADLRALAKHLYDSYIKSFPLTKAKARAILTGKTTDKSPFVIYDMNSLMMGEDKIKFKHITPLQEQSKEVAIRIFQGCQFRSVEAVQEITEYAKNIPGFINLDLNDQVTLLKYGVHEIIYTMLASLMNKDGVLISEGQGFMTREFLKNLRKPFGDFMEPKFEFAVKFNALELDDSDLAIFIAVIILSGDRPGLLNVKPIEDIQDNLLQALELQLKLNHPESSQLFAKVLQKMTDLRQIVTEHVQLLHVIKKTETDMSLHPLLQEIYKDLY
Sequence of Nuclear receptor subfamily 1 group I member 2 (Mus musculus) (O54915 whole entry, looked up, the tested form may be a part): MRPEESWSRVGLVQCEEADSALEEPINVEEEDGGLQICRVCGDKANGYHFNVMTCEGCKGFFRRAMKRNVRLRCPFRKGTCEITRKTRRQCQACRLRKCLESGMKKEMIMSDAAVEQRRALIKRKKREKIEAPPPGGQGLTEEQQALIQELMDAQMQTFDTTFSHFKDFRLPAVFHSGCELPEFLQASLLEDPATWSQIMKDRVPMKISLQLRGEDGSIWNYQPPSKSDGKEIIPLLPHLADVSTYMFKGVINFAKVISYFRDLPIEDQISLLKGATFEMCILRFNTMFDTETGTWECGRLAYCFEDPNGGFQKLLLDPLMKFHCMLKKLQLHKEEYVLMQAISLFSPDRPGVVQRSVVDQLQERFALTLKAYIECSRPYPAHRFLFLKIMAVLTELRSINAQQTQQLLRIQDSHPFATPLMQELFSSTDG
Sequence of Estrogen receptor beta (Homo sapiens) (Q92731 whole entry, looked up, the tested form may be a part): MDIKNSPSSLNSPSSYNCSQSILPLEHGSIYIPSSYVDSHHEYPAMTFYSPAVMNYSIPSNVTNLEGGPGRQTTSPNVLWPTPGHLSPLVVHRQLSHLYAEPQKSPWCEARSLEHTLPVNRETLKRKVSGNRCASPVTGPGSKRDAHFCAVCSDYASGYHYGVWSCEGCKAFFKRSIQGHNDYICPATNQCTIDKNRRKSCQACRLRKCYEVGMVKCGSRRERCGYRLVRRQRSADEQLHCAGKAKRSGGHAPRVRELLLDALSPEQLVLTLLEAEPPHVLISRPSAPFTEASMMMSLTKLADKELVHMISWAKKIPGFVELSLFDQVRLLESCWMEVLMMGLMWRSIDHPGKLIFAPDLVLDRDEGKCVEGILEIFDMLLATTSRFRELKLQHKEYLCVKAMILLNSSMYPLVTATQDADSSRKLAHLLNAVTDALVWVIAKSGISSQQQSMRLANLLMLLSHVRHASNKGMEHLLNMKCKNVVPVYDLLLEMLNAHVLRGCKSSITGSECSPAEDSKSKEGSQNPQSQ

In general, AC50 refers to the concentration giving half of the maximal activity seen. Take `CC(C)(C)c1cc(O)c(C(C)(C)C)cc1O`: the compound was classed as inactive in test [1], in test [2], in test [3], in [5], in [7] and in [8]. Moreover, the outcome in test [9], in test [10], in test [11], in test [12], in test [13] and in [14] was inactive. Also, the compound was called inactive in test [15], in test [16], in [17], in [18] and in test [19]. Moreover, the AC50 is 160 µM (active) in test [4] and 100 µM (active) in test [6].

As for `C=CCOC(=O)c1ccccc1C(=O)OCC=C`, the call in [12], in [20], in [15], in [16], in [17] and in [18] was inactive. Besides, the compound was classed as inactive in test [19]. Besides, the AC50 in test [13] was 74.3 µM (active) and 100 µM (active); in [16], 62.3 µM (active).

As to `CCCc1cc(=O)[nH]c(=S)[nH]1`, the compound was classed as inactive in test [15] and in test [19].

Regarding `CC(=O)C(C)=CC1C(C)=CCCC1(C)C` (stereo not drawn), the compound was called inactive in test [12], in [20] and in test [15]. Besides, the AC50 in test [13] was 29.9 µM (active) and 25.5 µM (active); in [15], 34.2 µM (active); in [16], 19.8 µM (active) and 14 µM (active); in test [17], 15 µM (active) and 19.8 µM (active); in test [19], 27.3 µM (active) and 27.2 µM (active).
